DAT uptake mod – changed hDAT dopamine uptake under cocaine IC80, either direction, primary screen, cocaine antagonist project, cell-based, LLC-PK1 hDAT, [14C]-dopamine uptake, MLSMR; Sodium-dependent dopamine transporter (Homo sapiens), Q01959; LLC-PK1 hDAT cells, [14C]-dopamine uptake with cocaine IC80; actives deviate in either direction; B-score at 10 µM; 1.3% of 110,000 active;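 active = Z score or B-score, a plate-position-corrected score, falls beyond the plate's 99.7% confidence bounds, in either direction; inactive = both scores lie inside the 99.7% bounds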
Mac1 fbg inh – inhibitors of CD11b/CD18 adhesion to fibrinogen, primary screen, K562 cells, luminescence | ATPlite luminescence; Mn2+ added to activate the integrin | inhibition, % at 10 µM | 0.54% of 93,000 active | AID 1497, 2009;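 active = primary inhibition of 50% or more at 10 µM, then 40% or more on retest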
CD11b adhes enh – enhancers of CD11b/CD18 adhesion to fibrinogen, primary screen, K562 cells, luminescence | Integrin beta-2 (Homo sapiens) + Integrin alpha-M (Homo sapiens), P05107+P11215 | 0.07% of 93,000 active | ATPlite luminescence | activation, % at 10 µM;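 active = 10 µM primary screen giving 50% or more activity, confirmed by 40% or more on retest at that dose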
FAK inh – FAK kinase inhibitors, primary screen, biochemical; Focal adhesion kinase 1 (Homo sapiens), Q05397; inhibition, %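 (tested at 7 µM)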; 0.84% of 97,000 active; AID 727, 2007; biochemical FAK kinase activity assay; in the data active = inhibition above about 19%
Pyk2 oligo antag – antagonists of Pyk2 self-association, primary screen, Q293 cells, FERM NanoBiT luminescence, HTS; AID 1347419, 2020; 0.83% of 99,000 active; z-score (the deposit names both 25 µM and 10 µM); Protein-tyrosine kinase 2-beta (Homo sapiens), Q14289; stronger effect = lower value;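 active = Z-score of -3 or lower, scaled per plate to the spread of control and sample wells; inactive = z-score above -3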;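 note: negative z-score means lost luminescence so less FERM oligomerization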
D1 mod – D1 CRE-luciferase signal change, two-sided – cell-based, HEK293 D1, dopamine EC30, D1 allosteric modulator project, primary screen. B-score at 10 µM. D(1A) dopamine receptor (Homo sapiens), P21728. dopamine EC30 potentiation; actives deviate in either direction. 5.9% of 58,000 active;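 active = luminescence count or its row- and column-corrected plate score outside the 99.7% band of the plate's sample wells, on either side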
Numbers stand for hits; – = inactive; · = not tested or not shown. This is one part of a sample in which hits are shown more often than they occur.

SMILES	DAT uptake mod	Mac1 fbg inh	CD11b adhes enh	FAK inh	Pyk2 oligo antag	D1 mod
O=C(CCCC(=O)N1CCCc2ccccc21)N1CCCc2ccccc21	2.7	–	–	–	–	–
Cc1ccc(S(=O)(=O)NCCN(CCNS(=O)(=O)c2ccc(C)cc2)S(C)(=O)=O)cc1	–	·	·	–	–	-5.3
CCN(CCCNC(=O)c1cn(CC)c2ccc(S(=O)(=O)N(C)C)cc2c1=O)c1cccc(C)c1	–	–	–	–	–	–
CC1(C)Nc2ccccc2N(CCC(=O)N2CCOCC2)C1=O	1.62	–	–	–	–	–
COC(=O)CSc1nc2ccccc2nc1SCC(=O)OC	–	·	·	–	–	–
O=C(COC(=O)c1ccccn1)Nc1ccc(S(=O)(=O)N2CCOCC2)cc1	–	–	–	–	–	·
COC(=O)C1=NNC2(c3ccc(Cl)cc3)C(=O)N(c3ccccc3)C(=O)C12 (configuration not stated)	·	–	–	·	·	·
CCc1nc2ccccc2c(C(=O)OCC(=O)Nc2cccc(S(=O)(=O)N3CCOCC3)c2)c1C	–	·	·	–	-4.74	·
C=CCn1c(N)nc2ccccc21	-2.6	–	–	–	–	–
O=C(NCCCN1CCOCC1)c1cc2cc(Cl)cc(Cl)c2oc1=O	·	·	·	–	·	–
Cc1ccc(S(=O)(=O)NCCCCCC(=O)N(C)C)cc1	–	–	–	–	–	-4.3
Cc1c(CCC#N)c(N2CCCCC2)n2c(nc3ccccc32)c1C#N	·	·	·	·	·	–
c1ccc(CCn2c3ccccc3c3nnc(SCc4ccc5nonc5c4)nc32)cc1	–	–	–	–	–	·
CC1CC(=O)NN=C1c1ccc(NCCO)c([N+](=O)[O-])c1 (configuration not stated)	-2.6	–	–	–	–	·
Cc1cc(OCC(=O)Nc2ccc(S(=O)(=O)N3CCN(C)CC3)cc2)cc(C)c1Cl	–	–	–	–	–	-6.5
COc1cc(OC)cc(C(=O)NC2CCN(CC(=O)Nc3cccc4ccccc34)CC2)c1	3.52	·	·	–	–	·
CSCCC(NS(=O)(=O)c1ccc(Cl)cc1)C(=O)OCC(=O)NC1CCCCC1 (configuration not stated)	3.17	–	–	–	–	·
O=C1NC(=Nc2cccc(Cl)c2)SC1Cc1cccc(Cl)c1Cl (configuration not stated)	–	–	–	–	–	·
CN1CCc2nc(SCC(=O)Nc3ccc(F)cc3)c(C#N)cc2C1	–	–	–	–	·	–
CCOc1cc(/C=C2/SC(=Nc3ccccc3)N(Cc3cccnc3)C2=O)ccc1OCC#N	–	–	–	–	-3.6	·
O=C(NCCc1ccccc1)NC1CCCCC1	–	–	–	–	–	-2.46
O=C(Nc1ccc(N2CCCC2)c(Cl)c1)c1ccco1	–	–	–	·	–	-4.05
Cc1ccc(C)c(NC(=O)c2ccc(S(=O)(=O)C(F)F)cc2)c1	·	–	–	·	·	·
CCOC(=O)CSc1nnc2n(C3CCCCC3)c(=O)c3c4c(sc3n12)CCCC4	–	–	–	·	–	·
Cc1cccc(C(=O)c2cnc3ccccc3c2-c2ccccc2)c1	–	59	–	–	–	·
SMILES	DAT uptake mod	Mac1 fbg inh	CD11b adhes enh	FAK inh	Pyk2 oligo antag	D1 mod
COc1cccc(C(=O)/C=C/Nc2ccc(NC(C)=O)cc2)c1	·	–	–	·	·	·
COC(CNc1cc(=O)oc2ccccc12)OC	–	–	–	–	–	·
CCOc1ccc(S(=O)(=O)NCc2ccncc2)cc1	-2.73	98.0	–	–	–	·
N#Cc1cc(-c2ccccc2)nnc1Sc1ccc(Cl)cc1	–	–	–	–	–	·
CN1CCN(S(=O)(=O)c2ccc(NC(=O)c3ccc(Br)s3)cc2)CC1	–	–	–	–	–	-3.9
Cc1ccc(-c2nnn(CC(=O)N3CCCc4ccccc43)n2)cc1	-7.8	·	·	–	–	·
Cc1nc2sccn2c(=O)c1CCN1CCC(=C(c2ccccc2)c2ccc(F)cc2)CC1	-3.54	·	·	·	·	–
CCN1CCN(CCNC(=O)C2CCCN(Cc3nc(-c4cccc(Cl)c4)oc3C)C2)CC1 (configuration not stated)	–	–	–	–	·	–
CC(Nc1nc(N2CCN(S(C)(=O)=O)CC2)nc2ccccc12)c1ccccc1 (configuration not stated)	–	·	·	–	–	-3
Cc1csc(NC(=O)CSc2nsc(SCC(=O)Nc3nc(C)cs3)c2C#N)n1	–	–	–	–	-4.41	–
COc1ccc(Cc2nc(C(=O)Nc3ccc(F)cc3)cs2)cc1	–	82.2	–	–	–	·
Cc1ccc(C(=O)Nc2sc3c(c2C(=O)O)CCCCC3)o1	–	–	–	–	–	-3
CS(=O)(=O)N1CCN(c2nc3ccccc3s2)CC1	–	–	–	–	–	–
Cc1c(CCO)c(=O)[nH]n1C(=O)c1ccc(F)cc1	–	·	·	–	–	·
CCN(CC(=O)N1CCc2ccccc2C1)S(=O)(=O)c1ccc2ccccc2c1	–	–	–	–	–	·
CCc1nnc(NC(=O)CSc2nnc3scc(-c4ccc(C)cc4)n23)s1	–	·	·	–	–	–
N#Cc1cc(-c2ccccc2)oc1NC(=O)c1ccco1	-8.8	–	–	–	–	–
Cc1ccc(S(=O)(=O)NCc2ccncc2)cc1	–	69.0	–	–	–	·
COc1nccnc1NS(=O)(=O)c1ccc(NS(=O)(=O)c2ccc(NC(C)=O)cc2)cc1	–	68	–	–	–	·
COC(=O)Cn1cnc(=O)c(C#N)c1/C=C/N(C)C	–	·	·	–	–	-4.72
CCO[C@H]1OC(C(=O)N2CCOCC2)=C[C@@H](c2ccc(Br)cc2)[C@@H]1CCCO	–	·	·	·	·	·
CC1(C)N=C(SCC(=O)Nc2ccccc2)C(c2ccc(Cl)cc2)=N1	–	–	–	–	–	·
Cc1noc(C)c1CSc1nc2ccccc2c(=O)n1-c1ccc(F)cc1F	·	–	–	–	–	·
Cc1ccc(NC(=O)c2cc(C)on2)cc1	–	–	–	–	–	–
Cn1c(=O)oc2cc(S(=O)(=O)NC(Cc3ccccc3)C(=O)N3CCCCC3)ccc21 (configuration not stated)	–	–	–	–	·	·
Oc1ccc(Br)cc1/C=N/N1CCCCC1	·	·	·	·	–	·
CCn1c(SCCC(=O)O)nnc1-c1cccnc1	–	–	–	·	–	·
Oc1ccc(Br)cc1/C=N/N1CCN(Cc2ccccc2)CC1	2.4	·	·	–	–	·
CCc1ccc(-c2nc(CSCC(=O)N3CCN(c4ncccn4)CC3)c(C)o2)cc1	–	78.6	–	–	·	–

High-throughput results: PubChem BioAssay, several laboratories
